Molecules are shown by their SMILES. Where “and” joins values, the source holds several entries; their conditions need not be identical. Identical values can stand only once. About 83,000 compounds went through this panel and 20% of them were active in at least one assay; those are over-represented in the sample as a whole.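 Each cell line was grown in a 96-well plate and treated with one concentration of compound for 48 hours. Values below 10 were considered active.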 Calls of active or inactive are those of the source.

For the assay, the system named is NCI-H460 lung. Put plainly: NCI-60 one-dose screen, 48 h (100 = growth as untreated, 0 = no growth, -100 = all killed). The following applies: 10 µM unless noted.
As for `COc1ccc(/C(C#N)=C/c2ccccn2)cc1`, the growth was 105% (inactive) and 103% (inactive).

For the compound `O=C1OC2(c3ccccc31)c1ccc(O)c(O)c1Oc1c2ccc(O)c1O`, the growth was 114% (inactive) and 109% (inactive).

Take `CC(=O)Nc1cccc2c1CCCC2`: the growth was 101% (inactive) and 111% (inactive).

For `CN(C)c1ccc2nc3ccc(N)cc3[n+](-c3ccccc3)c2c1`, the growth was 9.65% (active) and 9.63% (active).

Take `CCN(CC)CCOc1ccc(/C=N/Nc2nc3c([nH]2)c(=O)n(C)c(=O)n3C)cc1`: the growth was 109% (inactive) and 105% (inactive).

Take `O=C1CCN(Cc2ccccc2)C(=S)N1`: the growth is 113% (inactive) and 105% (inactive).

Regarding `CC(C)Cc1ccc(C(C)C(=O)NCc2ccc(Cn3c(=O)sn(CCCI)c3=O)cc2)cc1` (configuration not stated), the growth was 99.6% (inactive) and 3.28% (active).

As to `CCc1c(CC(=O)O)c2cc(C)ccc2n1Cc1ccc(Cl)cc1`, the growth is 103% (inactive) and 95.8% (inactive).

Consider `CNC(=O)c1ccc(C)c(-n2c(C)cc(OCc3ccc(F)cc3F)c(Br)c2=O)c1`, for which the growth was 80.3% (inactive) and 97.2% (inactive).

In the case of `O=[N+]([O-])c1ccc(-n2[nH]nnc2=S)cc1`, the growth was 110% (inactive).

In the case of `COC(=O)/C=C/c1cc(O)c2c(c1)C(C(=O)OC)C(c1ccc(O)c(O)c1)O2` (configuration not stated), the growth is 28% (inactive) and 17.7% (inactive).

For the compound `COC(=O)c1nc(N)nc(C(=O)OC)c1C(=O)c1ccc(OC)cc1`, the growth was 121% (inactive) and 55% (inactive).

These data come from PubChem BioAssay (NCI).
